# Screening data from PubChem BioAssay.
# TDP1 cell CPT: qHTS for Inhibitors of human tyrosyl-DNA phosphodiesterase 1 (TDP1): qHTS in cells in presence of CPT; chicken DT40 Tdp1-/-;hTDP1 cells + 20 nM CPT, ATP luminescence, 48 h; Potency, µM (top dose mostly 46.2 µM), for inactives: top-dose activity change, negative = growth inhibition, usual class: inhibitors; 12% of 420,000 active; AID 686979, 2013; note: potency is the fitted concentration of half-maximal effect; nearly all actives have a fitted effect of over 55% in size
#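 Chicken DT40 Tdp1-/- cells stably complemented with human TDP1 were seeded at 400 cells/well in medium containing 20 nM camptothecin, exposed to pin-transferred compounds, and grown at 37 °C for at least 48 hr. Viability was read as ATP luminescence.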
# HT1080 IDH1KD tx: qHTS for induction of synthetic lethality in tumor cells producing 2HG: qHTS for the HT-1080-IDH1KD cell line; Potency, µM (series often up to 46.1 µM), inactives show at the top dose activity, negative = toxicity, hits mostly cytotoxic; HT-1080 IDH1 knockdown viability, ATP luminescence, 48 h; 2% of 360,000 active;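 note: potency is the fitted concentration of half-maximal effect; 0% = DMSO wells and -100% = cell-free medium wells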
#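 IDH1KD HT-1080 cells, 750/well, RPMI + 5% FBS; compound pinned after 2 h settling; 48 h, 37 °C; CellTiter-Glo luminescence; % activity normalised to DMSO and no-cell wells; curves fitted, classed by r2 and efficacy.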
# IL-1B inflam inh: qHTS for Inhibitors of Inflammasome Signaling: IL-1-beta AlphaLISA Primary Screen. THP-1 LPS/ATP IL-1B secretion, AlphaLISA, 16 h; stronger effect = lower value. activity change, % at 57.5 µM. 4.7% of 360,000 active. AID 743279, 2014; in the data active = activity change below about -50%; inconclusive = mostly about -30% to -49%
#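 Secreted IL-1B measured by AlphaLISA bead assay after 16 h compound exposure of THP-1 cells; compounds (final up to 57.5 uM) added 1 h before LPS (250 ng/mL) and ATP (1.25 mM) stimulation; lower signal means less secretion.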
# TDP1 cell noCPT: qHTS for Inhibitors of human tyrosyl-DNA phosphodiesterase 1 (TDP1): qHTS in cells in absence of CPT; DT40 Tdp1-/- hTDP1 cells, no CPT, ATP luminescence, 48 h; Potency, µM (series often up to 46.2 µM), inactives show top-dose activity change, negative = growth inhibition, most hits filed as inhibitors; 15% of 420,000 active; AID 686978, 2013; note: potency is the fitted concentration of half-maximal effect; nearly all actives have a fitted effect of over 55% in size
#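 Seeded 400 DT40-hTDP1 cells/well (vehicle DMSO, no 20 nM CPT); pinned compounds; ≥48 hr at 37 °C; CellTiter-Glo luminescence as viability measure.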
# HT1080NT lethal: qHTS for induction of synthetic lethality in tumor cells producing 2HG: qHTS for the HT-1080-NT fibrosarcoma cell line. HT-1080-NT fibrosarcoma viability, CellTiter-Glo ATP luminescence, 48 h. Potency, µM (series often up to 46.1 µM), for the others: top-dose activity, negative = less viability, hits mostly cytotoxic. 1.6% of 360,000 active. AID 686970, 2013;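 note: NT is the 2HG producing partner of a matched IDH1 knockdown line; potency is the fitted concentration of half-maximal effect; 0% = DMSO-treated cells and -100% = media-only wells without cells; nearly all actives have a fitted effect of over 55% in size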
#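 Fibrosarcoma NT cells, 750 per well in 5% FBS RPMI, were exposed to compound for 48 hours. Viability: CellTiter-Glo luminescence.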
# * marks the source's active call; other numbers are inactive results; ? = inconclusive; . = not tested or not shown; [ ] = dose if it differs, or a comment. Hits are enriched below; roughly 19% of the tested compounds scored in any of these assays. Unless noted, calls come from the whole dose curve; as a rule, active = well fitted curve in the direction sought with a large enough effect; inconclusive = small, poorly fitted or top-dose-only effect, or another doubt; inactive = no such curve, though single readings can be large; an effect the other way counts as inactive or inconclusive. Unless noted, % is set by controls: 0 for no effect and ±100 for the full control effect.
SMILES,TDP1 cell CPT,HT1080 IDH1KD tx,IL-1B inflam inh,TDP1 cell noCPT,HT1080NT lethal
NS(=O)(=O)c1cccc(NC(=O)c2ccc(S(=O)(=O)N3CCCCCC3)cc2)c1,-28%,11%,-12,?,0%
COc1cccc(CN2CCN(Cc3cc4ccccc4[nH]3)CC2CCO)c1 (centres undefined),?,-1%,-11,?,20%
COCCCN=C1NN=C(c2cc(C)n(Cc3ccco3)c2C)CS1,0.65µM*,1.6µM*,35,0.029µM*,1.6µM*
COc1cc(-c2coc3c(C(=O)NCc4cccc(Cl)c4)cccc23)ccc1O,?,23µM*,-55*,18µM*,?
Cc1ccc2nc3n(c(=O)c2c1)-c1cc2ccccc2cc1C(=O)NC3Cc1ccc(O)cc1 (centres undefined),-8%,13µM*,28,-14%,9.2µM*
Clc1ccccc1OCc1nnc(-c2ccccc2Br)o1,-7%,0%,?,-17%,5%
O=C(O)c1cn[nH]c1-n1cnnn1,-16%,4%,-7,5%,7%
O=C(c1ccccc1Nc1ccc(SC(F)F)cc1)N1CCCCCC1,?,-18%,-16,?,-8%
O=S(=O)(Nc1nc(SCc2ccc(Cl)cc2)n[nH]1)c1ccccc1,?,3%,0,?,0%
O=C1Nc2ccc(Br)cc2/C1=C/C(=O)c1ccc2c(c1)OCO2,5.8µM*,?,?,3.3µM*,?
CCOc1cc(CNCCSc2nnnn2-c2ccccc2)ccc1OC,12µM*,.,.,10µM*,.
Clc1ccc(-c2nc(NCCCN3CCOCC3)c3ccccc3n2)cc1,?,?,-75*,18µM*,23µM*
C=C1CCC(=O)C(C)CCC2C1CC2(C)C (centres undefined),3%,.,.,-4%,.
CCOC(=O)c1c(Nc2cccc(O)c2)nnc(-c2ccccc2)c1-c1ccccc1,?,.,.,23µM*,.
CCOc1ccc(NC(=O)c2c(NC(=O)CN3CCCC3)sc3c2CCC3)cc1,?,3%,7,12µM*,1%
Cc1ccc(CN2CCN(/N=C/c3cc(Br)cc(Br)c3O)CC2)c(C)c1,-3%,14%,-19,-18%,7%
COCCNC(=O)CSc1nc2ccccc2c(=O)n1-c1cccc(OC)c1,-20%,-5%,0,-17%,-1%[9.24 µM]
Cc1cc(N2CCOCC2)nc2ccc(NC(=O)CCC(=O)N3CCN(c4ccc(F)cc4)CC3)cc12,9.2µM*,-2%,16,8.2µM*,-18%
O=[N+]([O-])c1ccc2c3n([n+]([O-])c2c1)CCN=C3c1ccc(Cl)cc1,9.2µM*,-1%,-14,15µM*,-2%
COC1(OC)C(/C=C/c2ccc(Cl)cc2)C(C#N)(C#N)C1(OC)OC (centres undefined),8.2µM*,21µM*,-102*,8.2µM*,-23%
Cc1c(Cl)ccc(S(=O)(=O)N2CCN=C2c2ccccc2)c1Cl,?,-6%,5,?,-1%
Fc1ccc(NC(=S)NCc2ccccc2)cc1,-21%,-5%,-17,-2%,-2%
O=C1OC(c2cccs2)=N/C1=C\c1ccc(-c2cccc(Cl)c2)o1,21µM*,-7%,26,?,2%
Cc1ccc2c(CC(=O)N3CCOc4ccc(CN5C[C@@H](C)O[C@@H](C)C5)cc4C3)cc(=O)oc2c1,21%[9.04 µM],.,.,-14%,.
Cc1nn(-c2ccc(N3CCCCC3)nn2)c(C)c1CCC(=O)NCc1ccc(Cl)cc1,?,.,.,26µM*,.
SMILES,TDP1 cell CPT,HT1080 IDH1KD tx,IL-1B inflam inh,TDP1 cell noCPT,HT1080NT lethal
COc1ccc(-c2ccc3c(N)c(C(=O)Nc4cc(F)ccc4C)sc3n2)cc1,?,.,.,15µM*,.
Cc1ccc(Nc2nnc(SCC3CCCCO3)s2)cc1 (centres undefined),-2%,3%,-7,?,17%
Clc1ccc(-c2c[n+](Cc3ccc(Cl)cc3Cl)c3n2CCCCC3)cc1,1.2µM*,16µM*,-81*,1.2µM*,8.2µM*
O=C(c1cc(COc2ccc3ncccc3c2)on1)N1CCCCCC1,4.1µM*,?,-11,2.6µM*,3.7µM*
Cc1ccc(NC(=O)CCC(=O)N2CCSc3ccccc32)cc1,16µM*,.,.,?,.
COc1ccc(NC(=O)Cn2nnc(-c3ccccc3N)n2)cc1OC,-18%,-5%,10,-12%,0%
CCOc1ccc(/C=C/C(=O)Nc2cccc(C(C)=O)c2)cc1,-85%,1%,-2,0.58µM*,7%
O=C(N/N=C/c1ccccn1)c1cc(-c2ccccc2Cl)n[nH]1,?,-24%,-2,18µM*,-1%
Cn1c2ccccc2c2cnn(CC(=O)NCCCN3CCN(c4ccccc4F)CC3)c(=O)c21,?,0%,-21,15µM*,-9%
CCOc1ccc(CN(C)C(=O)CNC(=O)c2ccc3ccccc3c2)cc1OC,-10%,-7%,?,?,-8%
COc1cccc(NC(=O)CN2C(=O)C3(SCC(=O)N3c3cc(C)cc(C)c3)c3ccccc32)c1 (centres undefined),18µM*,.,.,?,.
COCC(=O)N1CCC(Oc2ccc(C(=O)NCc3cc(C(C)C)no3)cc2)CC1,-13%,-9%,11,-5%,-1%
